This note sets out measurements from PubChem BioAssay (NCI).

About 79,000 compounds went through this panel and 15% of them were active in at least one assay; those are over-represented in the sample as a whole. A number with no mark means an inactive call. Active and inactive are the calls of the source. No stated cut-off is given here; in the data, active means growth inhibition above about 70%; inactive means the rest.

Test [1] can be described thus: NCI Yeast Anticancer Drug Screen. Data for the rad50 strain (AID 155).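 Further: 0% = growth of vehicle-only cultures of the same strain.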 As to conditions: S. cerevisiae rad50 strain growth inhibition; at 50.0 µM; stronger effect = higher value. The gist of the method: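 Inhibition values express reduced yeast growth in compound-treated cultures relative to vehicle-treated controls.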
Test [2] in a line: NCI Yeast Anticancer Drug Screen. Data for the mec2-1 strain (AID 157). As to conditions: S. cerevisiae mec2-1 strain, at 50.0 µM, stronger effect = higher value. The gist of the method:
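Readout is yeast growth inhibition, normalised to vehicle-treated controls, in the mec2-1 strain exposed to compound.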

A short description of test [3]: NCI Yeast Anticancer Drug Screen. Data for the sgs1 mgt1 strain (AID 161).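 Further: 0% = growth of cultures given vehicle only.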 To be noted: S. cerevisiae sgs1 mgt1 strain, at 50.0 µM, stronger effect = higher value. The gist of the method:
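Percent growth inhibition was derived by comparing compound-exposed mutant yeast with vehicle-exposed cultures. The strain carries alterations in DNA damage repair.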

Test [4] is described as follows: NCI Yeast Anticancer Drug Screen. Data for the cln2 rad14 strain (AID 165).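 Further: 0% = growth equal to vehicle treated cultures.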 To be noted: S. cerevisiae cln2 rad14 strain, at 50.0 µM, stronger effect = higher value. In outline: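 Relative to vehicle controls, growth inhibition of compound-treated cln2 rad14 yeast was recorded.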
The nature of test [5]: NCI Yeast Anticancer Drug Screen. Data for the bub3 strain (AID 167). To be noted: S. cerevisiae bub3 mutant strain, at 50.0 µM, stronger effect = higher value. In outline:
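Steps: expose the mutant yeast strain to compound; grow alongside vehicle-treated cultures; measure growth; express inhibition against the vehicle cultures.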

Test [6] is described as follows: NCI Yeast Anticancer Drug Screen. Data for the mlh1 rad18 strain (AID 175). As to conditions: S. cerevisiae mlh1 rad18 strain growth inhibition; at 50.0 µM; stronger effect = higher value. The gist of the method:
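Test agents were incubated with a yeast strain of defined genotype (DNA damage repair defect). Inhibition of growth was derived by comparison with vehicle-exposed cultures.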

`CCOC(=O)c1cccc(NC(=O)CCl)c1`: the growth inhibition in test [1] is 43.2%; in test [2], 30.1%; in test [3], 37.6%; in test [4] it was 26%; in test [5], 39.9%; in test [6] it was 49.5%.
With `NS(=O)(=O)N1CN(S(N)(=O)=O)CN(S(N)(=O)=O)C1`, the growth inhibition in test [1] is -3.4%; in test [2] it was 4.1%; in test [3] it was 2.65%; in test [4], -18.6%; in test [5] it was 9.75%; in test [6], 13.4%.
With `CN(C)S(=O)(=O)Oc1ccccc1N`, the growth inhibition in test [1] was 5.9%; in test [2], -4.5%; in test [3], 20.9%; in test [4], 18.7%; in test [5] it was -5.15%; in test [6], 15.8%.
`Clc1cc(Cc2cc(Cl)c(Cl)c3c2OCOC3)c2c(c1Cl)COCO2`: the growth inhibition in test [1] was -47.6%; in test [2], -24.9%; in test [3], -5%; in test [4], -22.4%; in test [5], -10.6%; in test [6], -18.3%.
As for `O=C(O)CC1CCC(CC(=O)O)CC1` (stereo not given), the growth inhibition in test [1] is -9.5%; in test [2], -8.65%; in test [3], -5.25%; in test [4], -40.9%; in test [5], -12.7%; in test [6] it was -1.65%.
`O=c1c2cc(Br)ccc2n(C2OC(CO)C(O)C(O)C2O)c(=S)n1-c1ccccc1` (stereo not given): the growth inhibition in test [1] is 30.6%; in test [2] it was 28.4%; in test [3], 31.7%; in test [4], 34.5%; in test [5], 50.5%; in test [6], 24.9%.
With `FC(F)(F)c1ccc(C2SCc3nc4ccccc4n32)cc1` (stereo not given), the growth inhibition in test [1] is -43%; in test [2], -5.4%; in test [3], -1.95%; in test [4] it was -0.5%; in test [5], -14.2%; in test [6], 11.3%.
As for `COc1ccc(COc2ccc([N+](=O)[O-])cc2)cc1`, the growth inhibition is -12.2% in test [1]; 5% in test [2]; -4.45% in test [3]; -9% in test [4]; -13.9% in test [5]; -2.25% in test [6].
With `[O]=[W](=[O])([OH])[OH]`, the growth inhibition in test [1] was -11.3%; in test [2], -13.2%; in test [3], -15.4%; in test [4], 11.7%; in test [5], -11.6%; in test [6] it was -17.5%.
On to `C=C(C)[C@@H]1CC[C@]2(C)CC[C@]3(C)[C@H](CC[C@@H]4[C@@]5(C)CC[C@H](OC(=O)c6ccccc6)C(C)(C)[C@@H]5CC[C@]43C)[C@@H]12`, for which the growth inhibition was -7.6% in test [1]; -16.6% in test [2]; -26.4% in test [3]; 2.9% in test [4]; -0.65% in test [5]; 0% in test [6].
`O=C1c2cccc3c([N+](=O)[O-])ccc(c23)C(=O)N1CC1CCCO1` (stereo not given): the growth inhibition is 71.3% (active) in test [1]; 51% in test [2]; 87.1% (active) in test [3]; 40.8% in test [4]; 51.8% in test [5]; 73.5% (active) in test [6].
On to `Cc1cccc(N=Nc2c(-c3ccccc3)nn(C(N)=S)c2C)c1C`, for which the growth inhibition is -19.8% in test [1]; -30.4% in test [2]; -18.4% in test [3]; -221% in test [4]; -9.95% in test [5]; -7.75% in test [6].
As for `CCCC(C)NC(=O)c1ccc(Cl)c(Cl)c1` (stereo not given), the growth inhibition in test [1] is 0.25%; in test [2], 4.9%; in test [3], 13.1%; in test [4], 8.3%; in test [5] it was 9.15%; in test [6] it was 24.6%.
For `Cc1ccc(/C=N/NC(=O)Cc2cccc3ccccc23)cc1`, the growth inhibition in test [1] is -1.75%; in test [2] it was 13.4%; in test [3] it was 32.9%; in test [4] it was -10.9%; in test [5] it was 17.1%; in test [6], 21.1%.
With `CCOc1ccc(NC(=O)C(=O)CC(=O)c2sc(NNC(C)=O)nc2C)cc1`, the growth inhibition was -21.1% in test [1]; 2.95% in test [2]; 17.5% in test [3]; 14.4% in test [4]; 5.4% in test [5]; -8% in test [6].
For the compound `CCC(=O)OCC(C)COC(=O)CC`, the growth inhibition was 9.55% in test [1]; 11.8% in test [2]; 4.1% in test [3]; 1.05% in test [4]; -8.4% in test [5]; -5.25% in test [6].
As to `CCC(Nc1ccccc1)C(=O)O` (stereo not given), the growth inhibition in test [1] is -4.45%; in test [2], -13.7%; in test [3] it was -8.9%; in test [4], -16.9%; in test [5], -8.7%; in test [6], 4.15%.
Regarding `CC(C)(N)COC(=O)c1ccc([N+](=O)[O-])cc1`, the growth inhibition in test [1] is 3.4%; in test [2], -23.7%; in test [3], 7.1%; in test [4], 0.15%; in test [5], 12.2%; in test [6], 10.2%.
On to `CC(N)/C(N)=N/O` (stereo not given), for which the growth inhibition is 11.2% in test [1]; 4.9% in test [2]; -0.95% in test [3]; -2.45% in test [4]; 18.4% in test [5]; 15% in test [6].
Turning to `c1ccc2c(c1)SCCCSCCSCCCS2`, the growth inhibition is -15.2% in test [1]; -0.65% in test [2]; 8.1% in test [3]; 5.05% in test [4]; 20.6% in test [5]; 2.6% in test [6].
